The source of these data is PubChem BioAssay AID651822 (The Scripps Research Institute Molecular Screening Center, 2012).

Hit rate of the full screen: of about 2,300 compounds, about 970 (42%) were called active. So high a share suggests a set chosen from earlier hits. A selection follows. Values without a mark were called inactive. No stated cut-off is given here; in the data, active means inhibition above about 4.5%; inactive means the rest.

The assay concerns Methionine sulfoxide reductase A (Bos taurus). Kind of assay: methionine sulfoxide reductase A inhibition – biochemical, absorbance, bovine, HTS, confirmation (AID 651822).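 Further: coupled to thioredoxin reductase with NADPH and selenocystamine and DMSO as substrate; 0% = vehicle only and 100% = full effect of reference inhibitor.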 The note with it: purified bovine MsrA, absorbance read-out; at 15.5 µM; stronger effect = higher value.
A word on the inhibition: it is the relative decrease from the control value, in per cent. For the compound `Cc1ccc(S(=O)(=O)N(C)c2ccc(OCC(=O)OCc3ccc(C#N)cc3)cc2)cc1`, the inhibition is 5.74% (active). In the case of `Cc1n[nH]c(=O)nc1N/N=C/c1cccs1` it was 3.61%; in that of `O=C(Nc1ccc(C(=O)O)cc1)/C(=C/c1ccc([N+](=O)[O-])cc1)NC(=O)c1ccccc1`, 2.84%; in that of `NC(=S)N/N=C/c1ccc([N+](=O)[O-])cc1`, 4.55% (active). Consider `COc1ccccc1-c1n[nH]c2c1[C@H](C)CC[C@H]2C(C)C`, for which the inhibition was 8.12% (active). In the case of `CC1CCCCN1S(=O)(=O)c1ccc(C(=O)Nc2nnc(-c3cccs3)o2)cc1` (centres undefined) it was 2.45%.

Regarding `CC(=O)c1ccc(N2CCN(CC(=O)Nc3ccccc3N3CCOCC3)CC2)cc1`, the inhibition was 1.04%.

As for `Cc1cc(C(=O)N/N=C/c2ccc(O)c([N+](=O)[O-])c2)c(C)n1-c1ccc(F)cc1`, the inhibition is 4.12%.

On to `COc1ccc(/C=C2\SC(=O)N(CCC(=O)NC3CCS(=O)(=O)C3)C2=O)cc1` (centres undefined), for which the inhibition is 5.86% (active). For the compound `COc1ccccc1C(=O)N/C(=C/c1ccc2c(c1)OCO2)C(=O)Nc1cccc(C(=O)O)c1`, the inhibition is 3.23%. The value for `C/C(=N\Nc1ccc(S(N)(=O)=O)cc1[N+](=O)[O-])c1cccs1` was 1.79%. The value for `CCOC(=O)c1c(C(C#N)C#N)cc(C)nc1C` was 5.34% (active); that for `CCOC(OCC)c1ccc(/C=C\c2nccc(N)n2)cc1` was 3.39%; that for `O=C(N/N=C/c1ccc2c(c1)OCO2)c1ccc(Cn2cc([N+](=O)[O-])cn2)o1` was 4.56% (active). The value for `CCc1nnc(NS(=O)(=O)c2ccc(NC(=S)NC(=O)/C=C/c3cccs3)cc2)s1` was 4.14%; that for `CCOc1cc(/C=N/NC(=O)c2ccc(CSc3nncn3C)cc2)ccc1OCC(=O)N1CCOCC1` was 3.67%; that for `O=C(N/N=C/C=C/c1ccco1)c1cccs1` was 7.55% (active).

For the compound `CC(=O)Nc1ccc(S(=O)(=O)Oc2ccc(/C=N/N=C3/NC(=O)C(CC(=O)O)S3)cc2)cc1` (centres undefined), the inhibition was 2.79%. For `COc1cc2cc(C(=O)N/N=C/c3cccc(OC)c3OC)[nH]c2cc1OC`, the inhibition is 5.26% (active). In the case of `CC(=O)c1sc2nc(SCC(=O)N3CCCCC3)[nH]c(=O)c2c1C` it was 4.28%; in that of `O=S1(=O)N=C(N(CCO)/N=C/c2ccccc2F)c2ccccc21`, 2.79%; in that of `O=Cc1cn(-c2ccccc2)nc1-c1ccccn1`, 5.38% (active). In the case of `CCN(CC)C(=O)c1sc(NC(=O)c2ccco2)c(C#N)c1C` it was 3.8%; in that of `CN1CCN(CCC(=O)N/N=C/C=C2\N(C)c3ccccc3C2(C)C)CC1`, 4.4%; in that of `Cc1ccc(S(=O)(=O)Nc2nc(C)cc(N/N=C/c3ccc(O)cc3)n2)cc1`, 4.89% (active). In the case of `CSc1ccc(/C=C2\NC(=O)NC2=O)cc1` it was 3.93%; in that of `CCOC(=O)C/C(C)=N\Nc1ccc([N+](=O)[O-])cc1[N+](=O)[O-]`, 9.34% (active); in that of `C(=N/Nc1cc(N2CCOCC2)nc(N2CCOCC2)n1)/c1ccccc1`, 2.4%. `COc1cccc(C2=CC(=O)C[C@H](c3ccc(F)cc3)C2)c1OC`: the inhibition is 1.12%.

`COc1ccc(C2=NS(=O)(=O)N(C)C(C(=O)N3CCCCC3)=C2)cc1`: the inhibition is 3.33%. In the case of `Oc1ccc(/C=N/Nc2ccc(C(F)(F)F)cn2)cc1O` it was 4.15%; in that of `CS(=O)(=O)c1ccc2nc(NC(=O)c3ccc(Cl)nc3)sc2c1`, 4.5%; in that of `O=C1/C(=C\Nc2ccccc2)CCN1c1ncccn1`, 6.98% (active). In the case of `CCOc1cc(/C=C2\SC(N3CCCCC3)=NC2=O)ccc1O` it was 2.79%; in that of `Cc1cc(C)nc(S/C=C/C(=O)c2ccccc2)n1`, 4.29%; in that of `CC(/C=N/NC(=O)c1ccncc1)=C\c1ccco1`, 6.11% (active). As to `Cc1c(C=O)c2ccccn2c1C(=O)c1ccncc1`, the inhibition is 4.31%.

In the case of `COc1ccc(-c2ccc(Nc3ccc(S(=O)(=O)N4CCCC4)cc3)nn2)cc1OC`, the inhibition is 4.64% (active). In the case of `Cc1ccc(Nc2ccc(C(N)=O)cc2[N+](=O)[O-])cc1` it was 5.43% (active). In the case of `COc1ccc(/C=C2\N=C3CCCN3C2=O)cc1` it was 2.42%. Consider `COc1ccc(C(=O)CSc2nc(C)cc(C)n2)cc1[N+](=O)[O-]`, for which the inhibition is 7.55% (active).

With `O=C(O)c1cccc(NC(=S)N/N=C/c2c[nH]c3ccccc23)c1`, the inhibition was 5.97% (active).

Turning to `COc1ccc(OC)c(C2C3=C(N=c4s/c(=C\c5cccc(O)c5)c(=O)n42)c2ccccc2CC3)c1` (centres undefined), the inhibition was 3.18%. Take `Cc1ccc(N2CCN(C3=NC(=O)/C(=C\c4cccs4)S3)CC2)cc1`: the inhibition is 1.26%.

Regarding `COc1ccc(C2/C(=C(/O)c3ccccc3)C(=O)C(=O)N2C)c(OC)c1` (centres undefined), the inhibition is 1.16%. In the case of `Cc1ccc(-c2ccc(/C=C(\C#N)C(N)=S)o2)c([N+](=O)[O-])c1` it was 2.76%; in that of `Clc1cccc(-c2nc3nc4ccccc4nc3n2Cc2ccco2)c1`, 1.65%.

`CC(Nc1ccc([N+](=O)[O-])cc1[N+](=O)[O-])c1ccccc1` (centres undefined): the inhibition is 32.3% (active). In the case of `Cc1cccc2cc(C#N)c(N3CCCC3)nc12` it was 7.09% (active); in that of `COc1ccc(CC(=O)c2ccc(O)cc2O)cc1OC`, 4.03%.

Take `O=C(Cc1ccccn1)c1ccc(O)cc1O`: the inhibition was 2.96%. The value for `CC(=O)N1N=C(c2ccncc2)OC1(Cc1ccccc1)Cc1ccccc1` was 9.69% (active); that for `Cc1cc(C(=O)N/N=C/c2ccc(N3CCOCC3)cc2)c(C)o1` was 3.45%; that for `O=C(CNC(=O)c1cccnc1)N/N=C/c1cc(Br)c(O)c(Br)c1` was 4.48%. In the case of `CCc1nnc(NC(=O)/C=C/c2ccc(C)o2)s1` it was 6.27% (active).

For the compound `CCCc1nc(SCC(=O)N2CCCC2)c2c(=O)n(C)c(=O)n(C)c2n1`, the inhibition was 4.83% (active). The value for `Nc1nnnn1CC(=O)N/N=C/c1ccc(-c2cccc(Cl)c2)o1` was 3.45%; that for `COC(=O)/C(C#N)=C/c1occc1C` was 4.58% (active). In the case of `O=C(CNC(=O)C1COc2ccccc2O1)N/N=C/c1cc(Br)c(O)c(Br)c1` (centres undefined) it was 7.08% (active); in that of `Cc1oc2c(c1C(=O)N1CCOCC1)C(=O)c1ccccc1C2=O`, 15.3% (active). In the case of `CCOc1ccc2[nH]c(C(=O)N/N=C/c3cccc(OC)c3OC)cc2c1` it was 3%; in that of `O=C(O)c1ccc(N/N=C/c2ccc3ncccc3c2)cc1`, 7.49% (active).

Take `COc1ccc(S(=O)(=O)c2c[nH]c(=S)[nH]c2=O)cc1Cl`: the inhibition is 2.06%. In the case of `S=c1[nH]nc(-c2ccccc2)n1/N=C/c1c[nH]c2ccccc12` it was 2.93%; in that of `Cc1ccccc1C(CC(=O)c1cccs1)C(C#N)C#N` (centres undefined), 2.52%. In the case of `COc1ccc(/C=N/Nc2cc(N3CCOCC3)nc(C)n2)c(OC)c1` it was 5.31% (active); in that of `O=C(Oc1c(-c2ccco2)oc2ccccc2c1=O)c1cccnc1`, 4.83% (active); in that of `Cc1occc1C(=O)N/N=C/c1ccc(-c2cccc([N+](=O)[O-])c2)o1`, 3.63%. In the case of `Cc1c(C(=O)N2CCCc3ccccc32)oc2ccccc12` it was 7.55% (active); in that of `COc1ccc(/C=C(/NC(=O)c2ccco2)C(=O)Nc2ccc(C(C)=O)cc2)cc1`, 5.97% (active); in that of `Cc1cccc(-n2c(O)c(C=Nc3ccccc3N)c(=O)[nH]c2=O)c1`, 3.07%. On to `COc1ccc(/C=C/C(=O)NC(=S)N2CCCC(C(N)=O)C2)cc1` (centres undefined), for which the inhibition is 6.19% (active). Take `CC(C)Oc1c(Br)cc(Br)cc1/C=N/NC(N)=S`: the inhibition is 6.46% (active). The value for `O=C(O)c1ccc(N/N=C/c2cn(-c3ccccc3)nc2-c2cccs2)cc1` was 5.22% (active); that for `CCn1cc(/C=C(\NC(=O)c2ccc(C)cc2)C(=O)NCCN2CCOCC2)c2ccccc21` was 1.62%; that for `C=CCNC(=S)N/N=C/c1ccc(C)s1` was 5.29% (active). In the case of `NC(=O)c1ccc(Nc2ccc3c(c2)CCC3)c([N+](=O)[O-])c1` it was 12% (active); in that of `COc1cccc(/C(C)=N/Nc2ncc(Cl)cc2Cl)c1`, 5.95% (active). In the case of `CCOc1cc(/C=N/NC(=O)c2c(C)nc3ccc(Cl)cn23)ccc1O` it was 4.5%.

With `COc1ccc(/C=N/n2nnnc2N)cc1OC`, the inhibition is 2.84%. For `Cc1ccc(Cl)cc1-c1ccc(/C=N/n2cnnc2)o1`, the inhibition is 3.18%.

As to `COc1ccc(/C=C/C(=O)Nc2cccnc2)cc1OC`, the inhibition was 4.72% (active). As for `O=C(Nc1cccc(F)c1)c1coc(=O)c(Br)c1`, the inhibition is 4.61% (active). As to `Cc1ccc(/C=N/NC(=S)NC2CCCCC2)o1`, the inhibition was 4.23%. The value for `Cc1ccc(CC2(C)C(=O)Nc3ccc(OC(F)(F)F)cc32)cc1` (centres undefined) was 8.12% (active). The value for `CCOc1ccc(/C=C(/C#N)c2nnc(N3CCOCC3)n2-c2ccccc2)cc1OC` was 2.86%; that for `CCOC(=O)C(C)n1cnc2scc(-c3ccc(C)c(C)c3)c2c1=O` (centres undefined) was 5.16% (active); that for `O=C(N/N=C/c1ccco1)c1ccc(C(=O)N/N=C/c2ccco2)o1` was 10.6% (active).

Turning to `COCCNC(=S)N/N=C/c1c(C)[nH]c2ccccc12`, the inhibition was 4.03%.

For `COc1ccc(/C=N\NC(=O)c2sc(N)nc2C)cc1OC`, the inhibition was 6.13% (active). The value for `CN(c1ccccc1)S(=O)(=O)c1ccc2[nH]c(=O)[nH]c2c1` was 9.47% (active); that for `Cc1ccc(N2C(=O)CN=C2Nc2nc(C)cc(C)n2)cc1` was 4.56% (active); that for `CC(=O)Nc1ccc(/C=N/NC(=O)c2cccs2)cc1` was 3.39%. In the case of `Cc1ccc(C(=O)N/N=C/c2sc(=O)n(Cc3cccc(C(=O)O)c3)c2Cl)cc1` it was 6.35% (active); in that of `CC(=O)c1ccc(N2CCN(C(=O)c3ccc4nc[nH]c4c3)CC2)cc1`, 3.02%; in that of `CC(N=Cc1nc(-c2ccccc2)oc1O)c1ccccc1` (centres undefined), 3.02%. For the compound `CNC(=O)/C(=C\C=C\c1ccccc1)NC(=O)c1ccc([N+](=O)[O-])cc1`, the inhibition is 4.89% (active). The value for `COc1cc(C2C(C(=O)c3sc(C)nc3C)=C(O)C(=O)N2CCN(C)C)cc(OC)c1OC` (centres undefined) was 9.08% (active); that for `CCN(CC)c1ccc(/C=N/NC(=O)CNC(=O)c2cccs2)cc1` was 3.57%.
